Here are results for 21 compounds from PubChem BioAssay (NCATS).

Results filed as inconclusive are left out. Activity calls are given as the source filed them. Calls follow the shape of the full dose curve. Bridge positions count the residues as written; N and C are the ends. Square brackets hold non-standard residues; d marks the D form. Peptide text beside a SMILES is read from it. Orn = NCCC[CH](N)C(=O)O; Mpa = O=C(O)CCS

Assay [1] is described as follows: Primary qHTS for inhibitors of SARS-S pseudo-typed particle cell entry (AID 1479145). Also: nearly all actives have a fitted effect of over 45% in size. As to activity change, negative = inhibition: % is scaled to controls: 0 for no effect and ±100 for the full control effect. Particulars: outcome: dose series up to 57.1 µM unless noted.
A short description of assay [2]: Primary qHTS for Huh7 cytotoxicity: counterscreen for inhibitors of MERS-S pseudotyped particle cell entry (AID 1479147). As to activity change, negative = cytotoxicity: % is scaled to controls: 0 for no effect and ±100 for the full control effect. The settings on record: outcome: dose series up to 57.1 µM unless noted. A general note: Quantitative high-throughput screening tests each substance at several concentrations.
The nature of assay [3]: Primary qHTS for inhibitors of MERS-S pseudo-typed particle cell entry (AID 1479149). Also: nearly all actives have a fitted effect of over 60% in size. Particulars: outcome: dose series up to 57.1 µM unless noted.
A short description of assay [4]: Primary qHTS for Vero E6 cytotoxicity: counterscreen for inhibitors of SARS-S pseudo-typed particle cell entry (AID 1479150). As to activity change, negative = cytotoxicity: % is scaled to controls: 0 for no effect and ±100 for the full control effect. The settings on record: outcome: dose series up to 57.1 µM unless noted.
The nature of assay [5]: Cytotoxicity counterscreen for inhibitors of SARS-CoV-2 cell entry (AID 1645845). Also: nearly all actives have a fitted effect of over 50% in size. As to activity change, negative = cytotoxicity: % is scaled to controls: 0 for no effect and ±100 for the full control effect. Particulars: outcome: dose series up to 57.1 µM unless noted. The procedure, abridged: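 Counterscreen run in the same HEK293-ACE2 line as the pseudotyped-particle entry assay, without particles. Viability after 48 h at 37 C was read as ATP luminescence, scaled between cell-containing and cell-free wells.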
In general terms: Counterscreens check selectivity or assay interference.

A short description of assay [6]: Primary qHTS to identify inhibitors of SARS-CoV-2 cell entry (AID 1645846). Also: nearly all actives have a fitted effect of over 45% in size. The settings on record: SARS-CoV-2 pseudovirus cell entry assay, luminescence; activity change, negative = inhibition: at 57.1 µM (top of the series) unless noted. The procedure, abridged:
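Using luciferase-reporting pseudoviruses carrying Wuhan-Hu-1 spike, the screen tracks entry into stably ACE2-expressing cells over 48 hr. Activity is expressed relative to spike particles versus particles lacking any fusion protein.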

`NC[C@@H]1CC[C@@H](N)[C@@H](O[C@H]2[C@H](O)[C@@H](O[C@H]3O[C@H](CO)[C@@H](O)[C@H](N)[C@H]3O)[C@H](N)C[C@@H]2N)O1`: the Potency entry in assay [1], in assay [2], in assay [3], in assay [4] and in assay [5] was “inactive” each time. Besides, the activity change, negative = inhibition in assay [6] is -17.7% [at 27.1 µM].
In the case of `O=S(O)CNc1ccc(S(=O)(=O)c2ccc(NCS(=O)O)cc2)cc1`, the Potency entry in assay [1], in assay [2], in assay [3], in assay [4] and in assay [5] was “inactive” each time. The activity change, negative = inhibition in assay [6] came to 3.29%.
As to `C=CCOc1ccc(CC(=O)O)cc1Cl`, the Potency result in assay [1], in assay [2], in assay [3], in assay [4] and in assay [5] was “inactive” in each case. Moreover, in assay [6], the activity change, negative = inhibition was -9.87% [at 114 µM].
For `CCCCC(CC)COC(=O)c1ccc(Nc2nc(Nc3ccc(C(=O)OCC(CC)CCCC)cc3)nc(Nc3ccc(C(=O)OCC(CC)CCCC)cc3)n2)cc1` (stereo unspecified), the Potency entry in assay [1], in assay [2], in assay [3], in assay [4] and in assay [5] was “inactive” throughout. The activity change, negative = inhibition in assay [6] is -28%.
On to `CO[C@H]1C[C@@H]2CC[C@@H](C)[C@@](O)(O2)C(=O)C(=O)N2CCCC[C@H]2C(=O)O[C@H]([C@H](C)C[C@@H]2CC[C@@H](OCCO)[C@H](OC)C2)CC(=O)[C@H](C)/C=C(/C)[C@@H](O)[C@@H](OC)C(=O)[C@H](C)C[C@H](C)\C=C/C=C\C=C/1C`, for which the Potency entry in assay [1], in assay [2], in assay [3], in assay [4] and in assay [5] was “inactive” in each case. The activity change, negative = inhibition in assay [6] was -11.8% [at 27.1 µM].
In the case of `Cc1cc(N2CCN([C@@H]3CN[C@H](C(=O)N4CCSC4)C3)CC2)n(-c2ccccc2)n1`, the Potency result in assay [1], in assay [2], in assay [3], in assay [4] and in assay [5] was “inactive” throughout. For the same compound, the activity change, negative = inhibition in assay [6] was -20%.
On to `CC(C)[C@H](N)C(=O)O`, for which the Potency result in assay [1], in assay [2], in assay [3], in assay [4] and in assay [5] was “inactive” in each case. In addition, in assay [6], the activity change, negative = inhibition is -17.8%.
With `Cn1c(=O)cc(N2CCCC(N)C2)n(Cc2ccccc2C#N)c1=O` (stereo unspecified), the Potency entry in assay [1], in assay [2], in assay [3], in assay [4] and in assay [5] was “inactive” each time. Besides, the activity change, negative = inhibition in assay [6] was -28.9%.
As to `CC(/C=C1\SC(=S)N(CC(=O)O)C1=O)=C\c1ccccc1`, the Potency result in assay [1], in assay [2], in assay [3], in assay [4], in assay [5] and in assay [6] was “inactive” throughout.
For the compound `Cc1ccc(/C=C2\C(=O)C3(C)CCC2C3(C)C)cc1` (stereo unspecified), the Potency result in assay [1], in assay [2], in assay [3], in assay [4], in assay [5] and in assay [6] was “inactive” each time.
Regarding `CCOc1ccc(Cc2cc([C@@H]3O[C@H](CO)[C@@H](O)[C@H](O)[C@H]3O)ccc2Cl)cc1`, the Potency result in assay [1], in assay [2], in assay [3], in assay [4] and in assay [5] was “inactive” throughout. In assay [6], the activity change, negative = inhibition amounted to 0.66%.
As for `CCOc1ccc(CC2NC(=O)CCSSCC(C(=O)N3CCCC3C(=O)NC(CCCN)C(=O)NCC(N)=O)NC(=O)C(CC(N)=O)NC(=O)C(C(C)O)NC(=O)C(C(C)CC)NC2=O)cc1` (stereo unspecified) ([Mpa]Y(Et)ITNCP[Orn]G-NH2; disulfide 1-6; configuration not given here), the Potency entry in assay [1], in assay [2], in assay [3], in assay [4] and in assay [5] was “inactive” throughout. In assay [6], the activity change, negative = inhibition is -38.4%.
Regarding `CC1CC2C3CCC4=CC(=O)C=CC4(C)C3(F)C(O)CC2(C)C1(O)C(=O)COC(=O)c1cccc(S(=O)(=O)O)c1` (stereo unspecified), the Potency result in assay [1], in assay [2], in assay [3], in assay [4] and in assay [5] was “inactive” each time. For the same compound, in assay [6], the activity change, negative = inhibition stood at 4.79%.
Take `O[C@@H]1[C@@H](O)[C@@H](O)OC[C@@H]1O`: the Potency entry in assay [1], in assay [2], in assay [3], in assay [4] and in assay [5] was “inactive” throughout. The activity change, negative = inhibition in assay [6] is -10.9% [at 171 µM].
Regarding `O=C(O)CCCN1CCC(O[C@@H](c2ccc(Cl)cc2)c2ccccn2)CC1`, the Potency entry in assay [1], in assay [2], in assay [3], in assay [4] and in assay [5] was “inactive” throughout. Besides, in assay [6], the activity change, negative = inhibition is -17.2%.
For the compound `NC[C@@H]1O[C@H](O[C@H]2[C@H](O)[C@H](O[C@H]3[C@@H](O)[C@H](N)C[C@H](N)[C@H]3O[C@H]3O[C@H](CN)[C@H](O)[C@H](O)[C@H]3N)O[C@@H]2CO)[C@@H](N)[C@@H](O)[C@@H]1O`, the results for the activity change, negative = inhibition in assay [1], in assay [3] and in assay [6] were -20.9% [at 5.34 µM] (inactive), 3.6% [at 5.34 µM] (inactive) and -25.4% [at 5.25 µM], respectively. Further, the outcome in assay [2] was “inactive [at 5.34 µM]”. Further, the figures for the activity change, negative = cytotoxicity in assay [4] and in assay [5] were -3.76% [at 5.34 µM] (inactive) and 2.87% [at 5.25 µM] (inactive), respectively.
For the compound `CCCCC[C@H](O)/C=C/[C@@H]1[C@@H](C/C=C/CCCC(=O)O)[C@@H](O)C[C@H]1O`, the Potency entry in assay [1], in assay [2], in assay [3], in assay [4] and in assay [5] was “inactive” in each case. In addition, the activity change, negative = inhibition in assay [6] was -6.41%.
As to `CN1C(=O)[C@]23C[C@H]4C(C)(C)[C@]5(CNc6c5ccc5c6OC=CC(C)(C)O5)C[C@@]41CN2CC[C@@]3(C)O`, the Potency result in assay [1], in assay [2], in assay [3], in assay [4], in assay [5] and in assay [6] was “inactive” each time.
Regarding `O=P(O)(O)C(O)(Cc1cnc2ccccn12)P(=O)(O)O`, the outcome in assay [1] was “inactive [at 0.573 µM]”; in assay [2], “inactive [at 0.573 µM]”; in assay [4] it was “inactive [at 0.573 µM]”; in assay [5] it was “inactive [at 0.702 µM]”; in assay [6], “inactive [at 0.702 µM]”. In assay [3], the activity change, negative = inhibition is -0.315% [at 0.573 µM] (inactive).
Take `O=C(O)[C@@H]1C(=CCO)O[C@@H]2CC(=O)N12`: the Potency entry in assay [1], in assay [2], in assay [3], in assay [4], in assay [5] and in assay [6] was “inactive” each time.
For the compound `[2H]C([2H])([2H])C(O)(CCO[C@@H](C)[C@H]1CC[C@H]2/C(=C/C=C3\C[C@@H](O)C[C@H](O)C3=C)CCC[C@]12C)C([2H])([2H])[2H]`, the Potency result in assay [1], in assay [2], in assay [3], in assay [4] and in assay [5] was “inactive” throughout. Also, in assay [6], the activity change, negative = inhibition is -6.57%.
